The source of these data is PubChem BioAssay (EPA / NIEHS).

The term AC50 denotes the concentration giving half of the maximal activity seen.

Experiment [1] in a line: CCTE_Mundy_HCI_Cortical_Synap_Neur_Matur_CellBodySpotCount: CCTE's Synaptogenesis and Neurite Maturation Assay in rat cortical cells for Cell Body Spot Count, Mundy Lab (AID 2284223). An outline of the steps:
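Rat primary cortical cultures received AraC at DIV 5 to arrest glia, were dosed with chemical at DIV 7 with media change, and were fixed at DIV 12 (288.33 h). Synaptophysin puncta on MAP2-positive cell bodies per neuron were counted by high-content imaging versus DMSO.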

A short description of experiment [2]: CCTE_Mundy_HCI_hNP1_Pro_ResponderAvgInten: CCTE's Proliferation Assay in human neuroprogenitor cells, Mundy Lab (AID 2284224; active means hit-call score of the fitted dose curve at least 0.9, where 1 is the maximum). An outline of the steps:
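Proliferation was scored as BrdU labelling intensity in human neural progenitors derived from WA09 embryonic cells, measured 26.25 hours after chemical dosing. Activity was fitted relative to DMSO.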

The nature of experiment [3]: UKN2_HCS_IMR90_cell_viability: Viability Assessment in the University of Konstanz (UKN) Leist Lab Neural Crest Cell Migration Assay in human induced IMR90 Pluripotent Stem Cells (UKN2) (AID 2284233).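 Further: viability of neural crest cells differentiated from IMR90 iPSC measured by calcein-AM fluorescence imaging; cells exposed to compound for 24 h after a 24 h migration phase.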 In outline:
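Human IMR90-derived neural crest cells were allowed to migrate for 24 h into a cell-free zone, then exposed to test chemicals for 24 h. Calcein-AM and Hoechst staining with high-content imaging gave viability, analysed against DMSO baseline.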

Experiment [4] in a line: CCTE_Mundy_HCI_Cortical_NOG_NeuronCount: CCTE's Neurite Outgrowth Assay in rat cortical cells for Neuron Count, Mundy Lab (AID 2284236; active means hit-call score of the fitted dose curve at least 0.9, where 1 is the maximum;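 further: neurons counted by imaging betaIII-tubulin and Hoechst stained cortical cells; cells exposed to compound for about 48 hours before fixation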). An outline of the steps:
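Read-out: neuron number by high-content imaging of betaIII-tubulin (Alexa Fluor-488) and Hoechst-labelled rat primary cortical cells.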

Experiment [5] can be described thus: CCTE_Mundy_HCI_Cortical_NOG_BPCount: CCTE's Neurite Outgrowth Assay in rat cortical cells for Branch Point Count, Mundy Lab (AID 2284237).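 Further: branch points counted about two days after chemical exposure.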 An outline of the steps:
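Measured 50.33 h after dosing, this morphology endpoint uses rat primary cortical cultures labelled for betaIII-tubulin. Branch points are quantified by high-content imaging, with DMSO as negative control and baseline.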

Experiment [6] is described as follows: CCTE_Mundy_HCI_hNP1_Casp3_7: CCTE's Caspase-Glo 3/7 Assay in human neuroprogenitor cells for Apoptosis, Mundy Lab (AID 2284240). An outline of the steps:
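Apoptosis is scored by activated caspase-3/7 luminescence in WA09-derived neural progenitor cells, measured 26.5 h after chemical dosing. Values represent gain of signal relative to DMSO vehicle.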

Experiment [7] in a line: CCTE_Mundy_HCI_hNP1_CellTiter: CCTE's Cell Titer-Glo 2 Assay in human neuroprogenitor cells for Viability, Mundy Lab (AID 2284241; active means hit-call score of the fitted dose curve at least 0.9, where 1 is the maximum). In outline: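 Human neural progenitor cells (hNP1, WA09-derived) were plated on poly-L-ornithine/laminin and grown 40 to 44 hours at 37 °C, 5% CO2 before chemical addition. Twenty-four hours later, ATP was measured by CellTiter-Glo luminescence; loss of signal versus DMSO indicates reduced viability.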

Experiment [8] can be described thus: CCTE_Mundy_HCI_Cortical_Synap_Neur_Matur_NeuronCount: CCTE's Synaptogenesis and Neurite Maturation Assay in rat cortical cells for Neuron Count, Mundy Lab (AID 2284242; active means hit-call score of the fitted dose curve at least 0.9, where 1 is the maximum;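 further: hits reduce neuron count versus DMSO baseline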). An outline of the steps:
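Neuron number was scored by automated high-content imaging of Hoechst- and MAP2-labelled rat primary cortical cells. Glial growth was arrested with AraC at DIV 5, compounds were applied from DIV 7, and cultures ended at DIV 12.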

Experiment [9] is described as follows: BSK_BT_PBMCCytotoxicity: PBMC Cytotoxicity Assessment in the BioMAP Diversity Plus: BT Assay (AID 2284225).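 Further: PBMC viability measured by Alamar Blue dye reduction fluorescence.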 The following applies: primary human B cells with PBMC. In outline: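 PBMC (75,000/well) pretreated with compound 1 h, then activated with SEB and TSST-1 (20 ng/mL each final), incubated 90 h; Alamar Blue added 6 h, fluorescence read at 546/580 nm. Fitted relative to DMSO.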

A short description of experiment [10]: BSK_BT_Bcell_Proliferation: Viability Assessment in the BioMAP Diversity Plus: BT Assay for B cell Proliferation (AID 2284227). The following applies: primary human B cells with PBMC. An outline of the steps: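 SRB-based protein staining (0.1% SRB after 10% TCA fixation, 560 nm) quantifies proliferation in human B cells co-cultured with PBMC, 72 h post-dosing, with signal gain scored relative to DMSO negative control.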

Read-out in experiment [11]: Interleukin 6 (IL6), IL6 (gene 3569)
In words: BSK_BT_xIL6: BioMAP Diversity Plus: BT Assay for Interleukin 6 (IL6) Biomarker Activity (AID 2284228). The conditions noted are these: primary human B cells with PBMC. In outline:
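Human B cell plus PBMC co-culture exposed to test chemical for 24 h; secreted IL-6 quantified by Luminex xMAP bead assay. Activity fitted in the positive direction against DMSO as negative control and baseline.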

Read-out in experiment [12]: Interleukin 17A (IL17A), IL17A (gene 3605)
In words: BSK_BT_xIL17A: BioMAP Diversity Plus: BT Assay for Interleukin 17A (IL17A) Biomarker Activity (AID 2284229). The following applies: primary human B cells with PBMC. An outline of the steps:
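B cells co-cultured with PBMC were exposed to test chemicals, and secreted IL-17A was quantified 24 h after dosing by Luminex xMAP bead immunoassay. Activity was fitted in the gain direction against DMSO as baseline.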

Read-out in experiment [13]: Vascular cell adhesion molecule 1 (VCAM1), VCAM1 (gene 7412)
Description: BSK_MyoF_VCAM1: BioMAP Diversity Plus: MyoF Assay for Vascular cell adhesion molecule 1 (VCAM1) Biomarker Activity (AID 2284231). The following applies: primary human lung fibroblasts. An outline of the steps: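 Primary human lung fibroblasts were dosed with test chemical for 24 h, then cell-surface VCAM-1 was measured by ELISA. Activity was fitted in the positive direction against DMSO as negative control and baseline.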

Read-out in experiment [14]: Collagen I, COL1A1 (gene 1277)
Description: BSK_MyoF_CollagenI: BioMAP Diversity Plus: MyoF Assay for Collagen I Biomarker Activity (AID 2284238). The following applies: primary human lung fibroblasts. An outline of the steps: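 Human lung fibroblasts were exposed to test chemical for 24 h, then Collagen I was quantified by ELISA. Activity was fitted in the increasing direction against DMSO as the negative control and baseline.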

Read-out in experiment [15]: Collagen III, COL3A1 (gene 1281)
Description: BSK_MyoF_CollagenIII: BioMAP Diversity Plus: MyoF Assay for Collagen III Biomarker Activity (AID 2284239). The following applies: primary human lung fibroblasts. An outline of the steps: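 Human lung fibroblasts were dosed with chemicals and, 24 hours later, collagen III was measured by ELISA. Activity was fitted in the positive direction against the DMSO negative-control baseline.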

Read-out in experiment [16]: Interleukin 17F (IL17F), IL17F (gene 112744)
In words: BSK_BT_xIL17F: BioMAP Diversity Plus: BT Assay for Interleukin 17F (IL17F) Biomarker Activity (AID 2284243). The following applies: primary human B cells with PBMC. An outline of the steps: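 B cell/PBMC co-culture (human primary), 24 h compound exposure; sIL-17F by Luminex xMAP; gain-of-signal fit vs DMSO baseline.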

Read-out in experiment [17]: Actin alpha 1 (ACTA1), ACTA1 (gene 58)
In words: BSK_MyoF_ACTA1: BioMAP Diversity Plus: MyoF Assay for Actin alpha 1 (ACTA1) Biomarker Activity (AID 2284244). The conditions noted are these: primary human lung fibroblasts. In outline: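 Lung fibroblasts, human primary, 24 h compound exposure → a-SMA ELISA. Positive-direction fit vs DMSO control.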

The structures appear in SMILES notation. Records with an inconclusive call do not appear. The source made the active and inactive calls. How the source made its calls, unless noted: active means hit-call score of the fitted dose curve at least 0.9, where 1 is the maximum; inactive means score below 0.9.

Take `CCOCn1c(-c2ccc(Cl)cc2)c(C#N)c(Br)c1C(F)(F)F`: the AC50 in experiment [1] was 18.9 µM (active); in experiment [2] it was 9.2 µM (active); in [3], 15.1 µM (active); in experiment [4], 58 µM (active); in experiment [5], 18.6 µM (active); in [6] it was 10.5 µM (active). In addition, the AC50 is 13.5 µM (active) in experiment [7] and 12.1 µM (active) in [8].
With `CC(C)=CC1C(C(=O)OCc2cccc(Oc3ccccc3)c2)C1(C)C` (centres undefined), the result in experiment [9], in [12], in experiment [13], in experiment [14], in experiment [15] and in experiment [17] was inactive. Moreover, the results for the AC50 in experiment [10], in experiment [11] and in experiment [16] were 31.4 µM (active), 11.2 µM (active) and 20 µM (active), respectively.
Consider `CCOC(=O)CCN(SN(C)C(=O)Oc1cccc2c1OC(C)(C)C2)C(C)C`, for which the AC50 in experiment [9] is 25.9 µM (active); in experiment [10], 28.9 µM (active); in experiment [11] it was 33.4 µM (active); in experiment [12], 26.5 µM (active); in experiment [13] it was 33.1 µM (active); in experiment [16], 30 µM (active). The AC50 in [17] was 29.3 µM (active). Further, the outcome in [14] and in [15] was inactive.
With `O=[N+]([O-])c1ccc(Nc2ccccc2)cc1`, the result in experiment [9], in experiment [10], in experiment [11], in experiment [12], in experiment [13] and in experiment [14] was inactive. Besides, the outcome in experiment [15], in experiment [16] and in experiment [17] was inactive.
As to `Nc1c(Oc2ccccc2)cc(O)c2c1C(=O)c1ccccc1C2=O`, the outcome in experiment [9], in [10], in [11], in experiment [12], in experiment [13] and in experiment [14] was inactive. Further, the result in [15], in experiment [16] and in [17] was inactive.
Take `Cc1ccc(OP(=O)(Oc2ccc(C)cc2C)Oc2ccc(C)cc2C)c(C)c1`: the AC50 in experiment [9] is 5.32 µM (active); in [10] it was 20 µM (active); in [11], 11.7 µM (active); in experiment [12] it was 20 µM (active); in experiment [15] it was 20 µM (active); in [16], 24.9 µM (active). For the same compound, the outcome in [13], in [14] and in [17] was inactive.
Take `Cc1c([N+](=O)[O-])c(C)c([N+](=O)[O-])c(C(C)(C)C)c1[N+](=O)[O-]`: the outcome in experiment [9], in experiment [10], in experiment [11], in experiment [12] and in [15] was inactive. For the same compound, the AC50 in experiment [13] is 20 µM (active); in [14], 32.1 µM (active); in experiment [16] it was 28.1 µM (active); in experiment [17] it was 33 µM (active).
Turning to `Oc1c(Br)cc(Br)cc1Br`, the outcome in experiment [9], in experiment [10], in experiment [11], in experiment [12], in experiment [15] and in experiment [16] was inactive. For the same compound, the result in [17] was inactive. In addition, the values for the AC50 in [13] and in [14] were 15.4 µM (active) and 29.9 µM (active), respectively.
In the case of `C[C@]12CC[C@@H](O)C[C@@H]1CC[C@@H]1[C@@H]2CC[C@]2(C)C(=O)CC[C@@H]12`, the outcome in [9], in experiment [10], in experiment [11], in experiment [12], in experiment [13] and in [14] was inactive. The outcome in [15], in experiment [16] and in [17] was inactive.
Regarding `O=C(O)COc1cc(Cl)c(Cl)cc1Cl`, the outcome in experiment [9], in [10], in experiment [11], in experiment [12], in experiment [13] and in [14] was inactive. The result in experiment [15], in [16] and in experiment [17] was inactive.
With `CCCCCCCCCCCCN(C)C`, the outcome in [9], in [10], in [11], in [12], in experiment [13] and in experiment [14] was inactive. Besides, the result in experiment [15], in experiment [16] and in experiment [17] was inactive.
Consider `Oc1ccc(Cc2ccc(O)cc2)cc1`, for which the outcome in [9], in experiment [10], in experiment [11], in experiment [12], in experiment [13] and in experiment [14] was inactive. For the same compound, the result in [15], in experiment [16] and in experiment [17] was inactive.
As to `CCCCN(CCCC)C(=S)[S-].CCCCN(CCCC)C(=S)[S-].[Ni+2]`, the outcome in experiment [9], in experiment [10], in experiment [11], in experiment [12], in experiment [13] and in experiment [14] was inactive. The outcome in [15], in experiment [16] and in [17] was inactive.
`O=[N+]([O-])c1cccc2ccccc12`: the result in [9], in experiment [10], in experiment [11], in experiment [12], in [13] and in [14] was inactive. Further, the outcome in experiment [15], in experiment [16] and in experiment [17] was inactive.
As to `O=C(CCl)NCO`, the result in experiment [9], in experiment [10], in [11], in experiment [12], in experiment [13] and in [14] was inactive. For the same compound, the outcome in [15], in [16] and in experiment [17] was inactive.
